Screening results from PubChem.
Spn MK inh = S. pneumoniae MK inhibitors, primary screen, biochemical, PK/LDH-coupled NADH absorbance. mevalonate kinase [Streptococcus pneumoniae D39]. purified MK, PK/LDH-coupled NADH absorbance 340 nm. inhibition, % at 10 µM. 0.48% of 65,000 active. AID 555, 2006;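 active = ranked among the strongest by inhibition in the single 10 µM screen, a fixed top-ranked set picked for dose follow-up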
NADH coupling = inhibitors of PK/LDH coupling enzymes, profiling panel, artefact control, biochemical, MLSMR library; coupled PK/LDH NADH assays, four targets; IC50, µM (highest dose often 10 µM), without a hit: at the top dose inhibition; 0.02% of 65,000 active; AID 774, 2007;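 active = single-dose screening hits from any of four coupled enzyme assays that gave an IC50 when retested across doses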;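 note: the DPM-DC format reads NADH fluorescence rather than 340 nm absorbance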
Fluor 339 460 = intrinsic fluorescence of library compounds, ex339/em460 – biochemical, MLSMR library, data from DPM-DC assay, artefact control, profiling panel; 5.5% of 65,000 active; fluorescence fold increase at 10 µM; compound autofluorescence, ex339/em460 nm, NADH buffer; stronger effect = higher value; 1 = no-compound wells, NADH background;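 active = at 10 µM, mean starting fluorescence two-fold or more over control wells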;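 note: signal is the first read of a kinetic run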
PMK inhibit = S. pneumoniae PMK inhibitors, primary screen, biochemical, mevalonate pathway, pilot trial included; 0.49% of 65,000 active; inhibition, % at 10 µM; AID 539, 2006; purified PMK, PK/LDH-coupled NADH absorbance 340 nm;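 active = top-ranked compounds by inhibition in the single 10 µM screen, taking a fixed number of the strongest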;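 note: 0% = full reaction with DMSO carrier and 100% = background rate without enzyme reaction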
Spn DPM-DC inh = S. pneumoniae DPM-DC inhibitors, primary screen, biochemical, PK/LDH-coupled NADH fluorescence. diphosphomevalonate decarboxylase (Streptococcus pneumoniae D39). purified DPM-DC. 0.49% of 65,000 active. calls only at 10 µM;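 active = the 320 compounds with the highest percent inhibition in the single-dose primary screen, excluding strongly autofluorescent ones, cut at about 32% in these data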;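 note: kinetic rate of NADH fluorescence loss reporting ADP formed by the decarboxylase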
A340 absorber = compound light absorbance at 340 nm, profiling panel, artefact control, biochemical, MLSMR library, data from PS, PMK, MK assays; AID 708, 2007; fold change at 10 µM; compound absorbance at 340 nm, fold over control; 65,000 tested, under 10 active;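 active = at 10 µM dose, initial 340 nm absorbance at least 2 fold that of control wells; inactive = change under 2 fold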;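 note: initial absorbance extrapolated from kinetic A340 decline of NADH oxidation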
* hit, by the source's call; [ ] = another dose, or the depositor's remark. This is a sample that favours compounds with a hit; in the whole collection about 6.5% have one here.

What do the screens show for `COc1ccc2c(C)c(C(=O)NCC(C)O)oc2c1OC` (stereo not given)?
Spn MK inh: 4; NADH coupling: 10%; Fluor 339 460: 2.3*; PMK inhibit: 15; A340 absorber: 1.1

How did COc1ccc2nc3sc(C(=O)N4CCN(C)CC4)cc3cc2c1 do in these assays?
Spn MK inh: 0; NADH coupling: 7%; Fluor 339 460: 2.7*; PMK inhibit: 15; Spn DPM-DC inh: inactive; A340 absorber: 1

How did C=CCn1c(NCc2ccc3c(c2)OCO3)nc2ccccc21 do in these assays?
Spn MK inh: 0; NADH coupling: 6%; Fluor 339 460: 1.1; PMK inhibit: 17; Spn DPM-DC inh: inactive; A340 absorber: 1

Results for O=C1c2ccccc2C(O)N1Cc1ccco1 (stereo not given) ?
Spn MK inh: 8; NADH coupling: 6%; Fluor 339 460: 1.1; PMK inhibit: 10; Spn DPM-DC inh: inactive; A340 absorber: 1

Results for O=C(CSc1nc(-c2ccco2)cc(C(F)(F)F)n1)NC1CCCC1 ?
Spn MK inh: 7; NADH coupling: 8%; Fluor 339 460: 1.1; PMK inhibit: 10; Spn DPM-DC inh: inactive; A340 absorber: 1.1

What do the screens show for `CC(=O)C(C)Oc1ccc2c3c(c(=O)oc2c1)CCCCC3` (stereo not given)?
Spn MK inh: 0; NADH coupling: 5%; Fluor 339 460: 3.7*; PMK inhibit: 9; A340 absorber: 1.2

How did Nc1cc(S(=O)(=O)C(F)(F)F)ccc1C(=O)O do in these assays?
Spn MK inh: 0; NADH coupling: 0%; Fluor 339 460: 1.2; PMK inhibit: 0; Spn DPM-DC inh: inactive; A340 absorber: 1

Results for O=C(c1ccco1)N1CCN(C(=O)c2cc(-c3ccncc3)nc3ccc(Br)cc23)CC1 ?
Spn MK inh: 4; NADH coupling: 4%; Fluor 339 460: 1.1; PMK inhibit: 5; Spn DPM-DC inh: inactive; A340 absorber: 1.1

Results for NC(=O)c1cnn2c(C(F)(F)F)cc(-c3ccc(F)cc3)nc12 ?
Spn MK inh: 7; NADH coupling: 8%; Fluor 339 460: 2.1*; PMK inhibit: 12; Spn DPM-DC inh: inactive; A340 absorber: 1.1

How did COc1cc(C(=O)N2CCCN(c3nc4cc(C)ccc4cc3C#N)CC2)cc(OC)c1OC do in these assays?
NADH coupling: 10%; Fluor 339 460: 1.9; PMK inhibit: 12; Spn DPM-DC inh: inactive; A340 absorber: 1

How did CC(=O)C(Sc1nc(-c2ccco2)nc2c1c(=O)n(C)c(=O)n2C)C(=O)N(C)C (stereo not given) do in these assays?
Spn MK inh: 3; NADH coupling: 9%; Fluor 339 460: 2.2*; PMK inhibit: 14; Spn DPM-DC inh: inactive; A340 absorber: 1.1

How did COc1ccc(OC)c(-c2nc3c(C)n[nH]c(=O)c3[nH]2)c1 do in these assays?
Spn MK inh: 14; NADH coupling: 3%; Fluor 339 460: 1.4; PMK inhibit: 7; Spn DPM-DC inh: inactive; A340 absorber: 1

How did N#Cc1nc(-c2cccc3ccccc23)oc1NCCN1CCOCC1 do in these assays?
Spn MK inh: 13; NADH coupling: 14%; Fluor 339 460: 3.6*; PMK inhibit: 15; A340 absorber: 1.1

What do the screens show for `Cc1c(C)c2ccc(OCc3ccc(C(=O)O)o3)c(C)c2oc1=O`?
Spn MK inh: 1; NADH coupling: 4%; Fluor 339 460: 3.9*; PMK inhibit: 7; A340 absorber: 1

What do the screens show for `Cc1oc(C(=O)O)cc1COc1ccc2c3c(c(=O)oc2c1C)CCCC3`?
Spn MK inh: 9; NADH coupling: 11%; Fluor 339 460: 2.2*; PMK inhibit: 12; A340 absorber: 1.1

How did O=C(NCCS(=O)CCNC(=O)C(F)(F)F)C(F)(F)F do in these assays?
Spn MK inh: 12; NADH coupling: 5%; Fluor 339 460: 1.1; PMK inhibit: 3; Spn DPM-DC inh: inactive; A340 absorber: 1

What do the screens show for `CCN(CC)S(=O)(=O)c1cccc2c(N(C)C)cccc12`?
Spn MK inh: 0; NADH coupling: 7%; Fluor 339 460: 1.9; PMK inhibit: 16; Spn DPM-DC inh: inactive; A340 absorber: 1

Results for CCCc1cc2c(=O)c(-c3ccccn3)c(C)oc2cc1O ?
Spn MK inh: 0; NADH coupling: 5%; Fluor 339 460: 2.1*; PMK inhibit: 10; A340 absorber: 1.1

Results for COC(=O)c1ccccc1S(=O)(=O)N(Cc1cc2ccc(OC)cc2[nH]c1=O)CC1CCCO1 (stereo not given) ?
Spn MK inh: 0; NADH coupling: 10%; Fluor 339 460: 1.2; PMK inhibit: 25*; Spn DPM-DC inh: inactive; A340 absorber: 1.1

How did CC(=O)Nc1cccc(NC(=O)c2c(-c3ccccc3Cl)noc2C)c1 do in these assays?
Spn MK inh: 7; NADH coupling: 4%; Fluor 339 460: 1; PMK inhibit: 4; Spn DPM-DC inh: inactive; A340 absorber: 1

Results for O=C(NCC1COc2ccccc2O1)c1c[nH]c2ccc(S(=O)(=O)N3CCOCC3)cc2c1=O (stereo not given) ?
Spn MK inh: 2; NADH coupling: 2%; Fluor 339 460: 2.8*; PMK inhibit: 2; Spn DPM-DC inh: inactive; A340 absorber: 1.1

How did CCN(CC)C(=O)C1CCCN(Cc2ccccc2C(F)(F)F)C1 (stereo not given) do in these assays?
Spn MK inh: 45*; NADH coupling: 15%; Fluor 339 460: 1.1; PMK inhibit: 0; Spn DPM-DC inh: inactive; A340 absorber: 1

What do the screens show for `COc1nc(N2CCCC2)nc(-n2cc(-c3ccccc3)nn2)n1`?
Spn MK inh: 0; NADH coupling: 4%; Fluor 339 460: 1.1; PMK inhibit: 13; Spn DPM-DC inh: inactive; A340 absorber: 0.99

What do the screens show for `COCCN(CC(=O)Nc1ccccc1)S(=O)(=O)c1ccc(S(=O)(=O)N2CCCC2)cc1`?
Spn MK inh: 17; NADH coupling: 10%; Fluor 339 460: 1.1; PMK inhibit: 12; Spn DPM-DC inh: inactive; A340 absorber: 0.99

Results for COc1cccc(C2=CC(c3ccc(N(C)C)cc3)n3ncnc3N2)c1 (stereo not given) ?
Spn MK inh: 13; NADH coupling: 10%; Fluor 339 460: 2.1*; PMK inhibit: 8; Spn DPM-DC inh: inactive; A340 absorber: 1.1

Results for CCOC(=O)c1ccc(NC(=O)c2c(O)c3ccccc3n(C)c2=O)cc1 ?
Spn MK inh: 7; NADH coupling: 2%; Fluor 339 460: 1.1; PMK inhibit: 0; Spn DPM-DC inh: inactive; A340 absorber: 1.1

Results for O=C(Nc1ccc2oc(-c3ccccc3Cl)nc2c1)c1ncn[nH]1 ?
Spn MK inh: 12; NADH coupling: 6%; Fluor 339 460: 2.1*; PMK inhibit: 0; A340 absorber: 1.1
